# Only a selection was taken, and hits are over-represented in it overall.
# Methyltransferases = Primary Screen for Target Class Profiling of Small Molecule Inhibitors of Methyltransferases. purified enzyme, MTase-Glo SAH luminescence; stronger effect = lower value. calls only at 40 µM. actives 3.9% (n = 25,000). AID 1745853, 2022; call rule not given here
#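 Each enzyme was reacted with SAM and its substrate, with compounds tested once at 40 uM; SAH formed was read by MTase-Glo luminescence.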
# MTase-Glo ctr = Counterscreen for Target Class Profiling of Small Molecule Inhibitors of Methyltransferases; shares compounds with Methyltransferases; MTase-Glo coupled enzymes, SAH conversion luminescence, no MTase; actives 6% (n = 180); Potency, µM (titrated, usually from 57.3 µM), most hits filed as inhibitors; AID 1745851, 2022; active = well fitted inhibition curve with a large enough effect; inconclusive = small, poorly fitted or top-dose-only effect
# Calls only; 0 = inactive; ? = inconclusive; + = active, no number.
SMILES,Methyltransferases,others
COC(=O)CCNC(=O)N1Cc2ccccc2-n2cccc2C1c1ccc(F)cc1 (stereo unspecified),0,
NC(=O)c1ccc(N2CC3CCC(C2)N3CC(F)(F)F)nn1,+,MTase-Glo ctr=0
CCC1c2cccn2-c2ccccc2CN1C(=O)Nc1cccc(Br)c1 (stereo unspecified),0,
CC(=O)c1cccc(NC(=O)NC[C@H]2C[C@@H]3CCN2C[C@@H]3c2cc(-c3ccc(F)cc3)nc(C)n2)c1,+,MTase-Glo ctr=?
COc1ccc(C2c3cccn3-c3ccccc3CN2C(=O)NCc2ccc(F)cc2)cc1 (stereo unspecified),0,
COc1ccc(-c2cc([C@H]3CN4CC[C@H]3C[C@@H]4COC(=O)NC3CCCCC3)nc(C)n2)cc1,0,
COc1ccc(-c2cc([C@H]3CN4CC[C@H]3C[C@@H]4CN)nc(C)n2)cc1OC,+,MTase-Glo ctr=0
CN(CCc1ccccn1)C[C@H]1CN2CC[C@H]1C[C@@H]2CNC(=O)c1ccco1,0,
CSc1cccc(NC(=O)N2Cc3ccccc3-n3cccc3C2c2cccs2)c1 (stereo unspecified),0,
C/C=C(\C)C(=O)O[C@@H]1[C@@H](C)[C@]2(O)C3C=C(C)C(=O)[C@@]3(O)CC(CO)=C[C@H]2C2C(C)(C)[C@@]21OC(=O)C(C)CC (stereo partly specified),0,
CCCCCOc1cc2c(cc1-c1cc(/C=C/C(=O)O)ccc1O)C(C)(C)CCC2(C)C,+,
CC(C)NC(=O)N1Cc2ccccc2-n2cccc2C1c1cc(F)cc(F)c1 (stereo unspecified),0,
CCOc1ccccc1NC(=O)N1Cc2ccccc2-n2cccc2C1c1cccc(Cl)c1 (stereo unspecified),0,
CN(CCc1ccccn1)C[C@H]1CN2CC[C@H]1C[C@@H]2CNC(=O)Nc1ccsc1,+,MTase-Glo ctr=0
CCC1c2cccn2-c2ccccc2CN1C(=O)NC1CCCC1 (stereo unspecified),0,
CN1CC[C@@]2(C)c3cc(O)ccc3N(C)C12 (stereo partly specified),+,
COc1ccc(C)cc1NC(=O)N1Cc2ccccc2-n2cccc2C1C (stereo unspecified),0,
C[C@]12CC[C@H](O[C@@H]3O[C@H](CO)[C@@H](O)[C@H](O)[C@H]3O)CC1CC[C@@H]1C2CC[C@]2(C)[C@@H](C3=CC(=O)OC3)CC[C@]12O (stereo partly specified),0,
C=C(CO)C(=O)O[C@H]1CC(=C)[C@@H]2C[C@H](O)C(=C)[C@@H]2[C@H]2OC(=O)C(=C)[C@@H]21,+,
CCc1ccc(C2c3cccn3-c3ccccc3CN2C(=O)Nc2ccc(C)cc2)cc1 (stereo unspecified),0,
CCC(CC)c1cc([C@H]2CN3CC[C@H]2C[C@@H]3CNC(=O)C2CCC2)nc(-c2ccncc2)n1,0,
Cc1nc(-c2ccccc2)cc([C@H]2CN3CC[C@H]2C[C@@H]3CNS(C)(=O)=O)n1,0,
Cn1nc(-c2ccc(F)cc2)cc1[C@H]1CN2CC[C@H]1C[C@@H]2CNC(=O)c1cccs1,0,
Cc1ccc(NC(=O)N2Cc3ccccc3-n3cccc3C2c2cccs2)cc1C (stereo unspecified),0,
Clc1ccc([C@]23CNC[C@H]2C3)cc1Cl,+,
SMILES,Methyltransferases,others
CCc1ccc(C2c3cccn3-c3ccccc3CN2C(=O)Nc2ccc3c(c2)OCCO3)cc1 (stereo unspecified),0,
FC(F)(F)CN1C2CCC1CN(c1nnc(Cl)c3ccccc13)C2,0,
Cc1c(Cl)cccc1NC(=O)N1Cc2ccccc2-n2cccc2C1C(C)C (stereo unspecified),0,
CCC1c2cccn2-c2ccccc2CN1C(=O)Nc1ccccc1Cl (stereo unspecified),0,
CC(C)NC(=O)NC[C@H]1C[C@@H]2CCN1C[C@@H]2CN1CCC(Cc2ccccc2)CC1,0,
Cc1ccc(CNC(=O)N2Cc3ccccc3-n3cccc3C2c2cccc(C)c2)cc1 (stereo unspecified),0,
CCc1ccccc1NC(=O)N1Cc2ccccc2-n2cccc2C1c1ccc(SC)cc1 (stereo unspecified),0,
COc1ccc(C2c3cccn3-c3ccccc3CN2C(=O)Nc2ccccc2F)cc1OC (stereo unspecified),0,
O=C(Nc1cccc(Cl)c1)N1Cc2ccccc2-n2cccc2C1c1cccs1 (stereo unspecified),0,
C=CCN1CC[C@]23c4c5ccc(O)c4O[C@H]2[C@@H](O)CC[C@@]3(O)[C@H]1C5,0,
CN1C[C@@H]2CN(c3ccc(-c4ccccc4)nn3)C[C@@H]2C1,0,
COc1ccccc1NC(=O)N1Cc2ccccc2-n2cccc2C1c1ccc(C)cc1 (stereo unspecified),0,
CCOc1ccc(NC(=O)N2Cc3ccccc3-n3cccc3C2c2cccc(Cl)c2)cc1 (stereo unspecified),0,

# Source: PubChem BioAssay (National Center for Advancing Translational Sciences (NCATS))
